PubChem BioAssay (EPA / NIEHS)
Active and inactive are the calls of the source. How the source made its calls: active means hit-call score of the fitted dose curve at least 0.9, where 1 is the maximum; inactive means score below 0.9.

Key:
Conditions in all cases: mRNA level, 48 h; actives raise or lower the signal
[1] = read-out: Broad substrate specificity ATP-binding cassette transporter ABCG2 (Homo sapiens) (UniProt Q9UNQ0); assay: LTEA_HepaRG_ABCG2: Life Technologies and Expression Analysis (LTEA) Assay for ABC Transporter (ABCG2) using HepaRG (AID 2283465)
Summary of the method: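 Gene expression of ABCG2 in HepaRG liver cells is quantified by qRT-PCR following 48 h exposure across an eight-point series topping at 100 uM. Values come from bidirectional fitting relative to DMSO vehicle.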

[2] = read-out: ATP-citrate lyase (ACLY), ACLY (gene 47); assay: LTEA_HepaRG_ACLY: Life Technologies and Expression Analysis (LTEA) Assay for ATP-citrate lyase (ACLY) using HepaRG (AID 2283466)
Summary of the method: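 ACLY expression changes in human HepaRG liver cells are quantified by qRT-PCR after 48 h exposure to test chemicals (maximum 100 uM, half-log steps). Values are fitted in both directions relative to 0.5% DMSO vehicle.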

[3] = read-out: Peroxisomal acyl-coenzyme A oxidase 1 (ACOX1) gene, ACOX1 (gene 51); assay: LTEA_HepaRG_ACOX1: Life Technologies and Expression Analysis (LTEA) Assay for Peroxisomal acyl-coenzyme A oxidase 1 (ACOX1) gene using HepaRG (AID 2283467)
Summary of the method: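 Human HepaRG hepatic cultures, 48 h treatment with test chemicals up to 100 uM. ACOX1 expression read by qRT-PCR relative to 0.5% DMSO vehicle.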

[4] = read-out: Alkaline Phosphatase, Placental (ALPP) gene, ALPP (gene 250); assay: LTEA_HepaRG_ALPP: Life Technologies and Expression Analysis (LTEA) Assay for Alkaline Phosphatase, Placental (ALPP) gene using HepaRG (AID 2283468);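 on AC50: differentiated human HepaRG liver cells in serum-free induction medium; ALPP transcript by TaqMan qRT-PCR normalized to ACTB GAPDH and POLR2A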
Summary of the method: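 Expression of ALPP was quantified by qRT-PCR against three housekeeping genes in human HepaRG cultures treated for 48 h with an eight-point concentration series up to 100 uM. Activity in either direction was fitted relative to 0.5% DMSO.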

[5] = read-out: Bcl-2 (BAD) gene, BAD (gene 572); assay: LTEA_HepaRG_BAD: Life Technologies and Expression Analysis (LTEA) Assay for Bcl-2 (BAD) gene using HepaRG (AID 2283469)
Summary of the method: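 Activity values reflect up- or down-regulation of BAD mRNA in human HepaRG hepatic cells treated 48 h in serum-free medium, with eight-point half-log dosing capped at 100 uM and 0.5% DMSO vehicle.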

[6] = read-out: Bcl-2 (BAX) gene, BAX (gene 581); assay: LTEA_HepaRG_BAX: Life Technologies and Expression Analysis (LTEA) Assay for Bcl-2 (BAX) gene using HepaRG (AID 2283470)
Summary of the method: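 qRT-PCR read-out of BAX mRNA, normalized to three housekeeping genes, after 48 h chemical exposure of human HepaRG cells in serum-free induction medium; eight-point half-log series, top 100 uM, 0.5% DMSO vehicle; bidirectional fit versus DMSO.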

[7] = read-out: adenosine kinase (ADK) gene, ADK (gene 132); assay: LTEA_HepaRG_ADK: Life Technologies and Expression Analysis (LTEA) Assay for adenosine kinase (ADK) gene using HepaRG (AID 2283471)
Summary of the method: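 HepaRG (human liver), 48 h chemical exposure, 8-pt half-log series, top 100 uM, 0.5% DMSO vehicle. Readout: ADK mRNA by qRT-PCR vs housekeeping genes; bidirectional curve fit relative to DMSO baseline.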

[8] = read-out: Alpha-fetoprotein (AFP) gene, AFP (gene 174); assay: LTEA_HepaRG_AFP: Life Technologies and Expression Analysis (LTEA) Assay for Alpha-fetoprotein (AFP) gene using HepaRG (AID 2283472);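 on AC50: AFP transcript by TaqMan qRT-PCR normalized to ACTB GAPDH and POLR2A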
Summary of the method: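 qRT-PCR (Fluidigm TaqMan) readout of AFP transcript, normalized to three housekeeping genes, fitted bidirectionally against 0.5% DMSO baseline. HepaRG cells received chemicals for 48 h in serum-free induction medium, top concentration 100 uM, half-log steps.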

BCL2L11 (gene 10018) = assay: LTEA_HepaRG_BCL2L11: Life Technologies and Expression Analysis (LTEA) Assay for Bcl-2 (BCL2L11) gene using HepaRG (AID 2283473)
Summary of the method: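 Cells were plated, cultured 48 h, switched to serum-free induction medium, then dosed in duplicate for 48 h at eight half-log concentrations up to 100 uM. Lysates underwent RNA isolation and TaqMan qRT-PCR; gain or loss versus DMSO was fitted.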

[9] = read-out: Apolipoprotein A-V (APOA5) gene, APOA5 (gene 116519); assay: LTEA_HepaRG_APOA5: Life Technologies and Expression Analysis (LTEA) Assay for Apolipoprotein A-V (APOA5) gene using HepaRG (AID 2283474)
Summary of the method: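 Human liver HepaRG cells are treated 48 h with test chemicals (100 uM top, half-log dilutions, 0.5% DMSO). APOA5 mRNA induction or loss is measured by qRT-PCR relative to vehicle.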

[10] = read-out: Bcl-2 (BID) gene, BID (gene 637); assay: LTEA_HepaRG_BID: Life Technologies and Expression Analysis (LTEA) Assay for Bcl-2 (BID) gene using HepaRG (AID 2283476)
Summary of the method: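 HepaRG, 48 h exposure, 8-pt half-log series, top 100 uM, 0.5% DMSO vehicle, duplicates. Readout: BID mRNA by TaqMan qRT-PCR; housekeeping-normalized; bidirectional curve fit vs DMSO baseline.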

Caspase-3 (Homo sapiens) = Caspase-3 (Homo sapiens) (UniProt P42574); assay: LTEA_HepaRG_CASP3: Life Technologies and Expression Analysis (LTEA) Assay for cysteine-aspartic acid protease (CASP3) using HepaRG (AID 2283477)
Chain of Caspase-3 (Homo sapiens) (P42574 whole entry, looked up): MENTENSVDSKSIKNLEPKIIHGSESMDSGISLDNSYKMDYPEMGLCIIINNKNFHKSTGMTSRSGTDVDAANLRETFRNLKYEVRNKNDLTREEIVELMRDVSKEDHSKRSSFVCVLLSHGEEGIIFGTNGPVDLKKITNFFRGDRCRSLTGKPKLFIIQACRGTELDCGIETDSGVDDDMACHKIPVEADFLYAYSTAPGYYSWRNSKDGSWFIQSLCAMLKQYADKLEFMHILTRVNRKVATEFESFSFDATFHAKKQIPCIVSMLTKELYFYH
Summary of the method: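 In HepaRG liver cells dosed for 48 h at up to 100 uM (eight-point, duplicate), CASP3 expression changes are scored by qRT-PCR. Activity is fitted in both directions with 0.5% DMSO as baseline.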

[11] = read-out: Cytochrome P450 (CYP24A1), CYP24A1 (gene 1591); assay: LTEA_HepaRG_CYP24A1: Life Technologies and Expression Analysis (LTEA) Assay for Cytochrome P450 (CYP24A1) using HepaRG (AID 2283478)
Summary of the method: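 Human liver HepaRG cultures receive each chemical for 48 h across an eight-point half-log series topping at 100 uM in 0.5% DMSO. Induction or suppression of CYP24A1 mRNA is scored relative to vehicle after housekeeping-gene normalization.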

[12] = read-out: Cytochrome P450 (CYP1A2), CYP1A2 (gene 1544); assay: LTEA_HepaRG_CYP1A2: Life Technologies and Expression Analysis (LTEA) Assay for Cytochrome P450 (CYP1A2) using HepaRG (AID 2283479);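 on AC50: TaqMan qRT-PCR transcript level normalized to ACTB GAPDH and POLR2A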
Summary of the method: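 Assesses CYP1A2 mRNA in human HepaRG liver cells after 48 h chemical exposure at up to 100 uM. Values come from qRT-PCR with bidirectional curve fitting relative to DMSO.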

[13] = read-out: cysteine-aspartic acid protease (CASP8), CASP8 (gene 841); assay: LTEA_HepaRG_CASP8: Life Technologies and Expression Analysis (LTEA) Assay for cysteine-aspartic acid protease (CASP8) using HepaRG (AID 2283480)
Summary of the method: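 Concentration-response in duplicate up to 100 uM (half-log steps, 0.5% DMSO) on differentiated HepaRG cultures for 48 h. Expression change of CASP8 mRNA is determined by TaqMan qRT-PCR with housekeeping-gene normalization.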

[14] = read-out: Cytochrome P450 (CYP2B6), CYP2B6 (gene 1555); assay: LTEA_HepaRG_CYP2B6: Life Technologies and Expression Analysis (LTEA) Assay for Cytochrome P450 (CYP2B6) using HepaRG (AID 2283481)
Summary of the method: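 Using 48 h treatment of HepaRG cells in serum-free induction medium, concentrations spanned half-log steps from 100 uM in 0.5% DMSO vehicle. CYP2B6 mRNA induction or loss is scored by qRT-PCR against DMSO.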

[15] = read-out: Cytochrome P450 2C19 (Homo sapiens) (UniProt P33261); assay: LTEA_HepaRG_CYP2C19: Life Technologies and Expression Analysis (LTEA) Assay for CYP2C19 using HepaRG (AID 2283482)
Summary of the method: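 Human HepaRG liver cells received test chemicals for 48 h (highest 100 uM, half-log dilutions in 0.5% DMSO). CYP2C19 mRNA induction or loss is read by multiplexed qRT-PCR and fitted in both directions versus vehicle.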

CYP2C8 (gene 1558) = assay: LTEA_HepaRG_CYP2C8: Life Technologies and Expression Analysis (LTEA) Assay for CYP2C8 using HepaRG (AID 2283483)
Summary of the method: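 This is a transcriptional endpoint in HepaRG cultures: 48 h exposure, highest concentration 100 uM. CYP2C8 mRNA is quantified by TaqMan qRT-PCR.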

CYP2C9 (gene 1559) = assay: LTEA_HepaRG_CYP2C9: Life Technologies and Expression Analysis (LTEA) Assay for CYP2C9 using HepaRG (AID 2283484)
Summary of the method: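 Eight-point concentration-response (highest 100 uM, half-log dilutions) in HepaRG cells for 48 h; CYP2C9 expression by qRT-PCR normalized to ACTB, GAPDH, POLR2A. Bidirectional fit, DMSO baseline.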

[16] = read-out: Apoptosis regulator Bcl-2 (Homo sapiens) (UniProt P10415); assay: LTEA_HepaRG_BCL2: Life Technologies and Expression Analysis (LTEA) Assay for Bcl-2 gene using HepaRG (AID 2283475);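 further: BCL2 transcript by TaqMan qRT-PCR normalised to ACTB GAPDH and POLR2A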
Summary of the method: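 qRT-PCR read-out (Fluidigm TaqMan) of BCL2 transcript, normalised to three housekeeping genes, after 48 h chemical exposure of HepaRG cells; 8-point half-log series, top 100 uM, 0.5% DMSO vehicle. Gain or loss of signal fitted relative to DMSO baseline.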

Measured: AC50

Chain of Apoptosis regulator Bcl-2 (Homo sapiens) (P10415 whole entry, looked up): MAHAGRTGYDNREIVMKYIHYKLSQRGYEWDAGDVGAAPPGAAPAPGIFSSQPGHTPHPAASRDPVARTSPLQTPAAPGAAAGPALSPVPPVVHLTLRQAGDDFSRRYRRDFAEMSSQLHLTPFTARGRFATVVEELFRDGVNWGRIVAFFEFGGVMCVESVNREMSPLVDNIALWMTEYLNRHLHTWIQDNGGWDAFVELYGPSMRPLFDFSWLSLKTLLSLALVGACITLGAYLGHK
Chain of Broad substrate specificity ATP-binding cassette transporter ABCG2 (Homo sapiens) (Q9UNQ0 whole entry, looked up): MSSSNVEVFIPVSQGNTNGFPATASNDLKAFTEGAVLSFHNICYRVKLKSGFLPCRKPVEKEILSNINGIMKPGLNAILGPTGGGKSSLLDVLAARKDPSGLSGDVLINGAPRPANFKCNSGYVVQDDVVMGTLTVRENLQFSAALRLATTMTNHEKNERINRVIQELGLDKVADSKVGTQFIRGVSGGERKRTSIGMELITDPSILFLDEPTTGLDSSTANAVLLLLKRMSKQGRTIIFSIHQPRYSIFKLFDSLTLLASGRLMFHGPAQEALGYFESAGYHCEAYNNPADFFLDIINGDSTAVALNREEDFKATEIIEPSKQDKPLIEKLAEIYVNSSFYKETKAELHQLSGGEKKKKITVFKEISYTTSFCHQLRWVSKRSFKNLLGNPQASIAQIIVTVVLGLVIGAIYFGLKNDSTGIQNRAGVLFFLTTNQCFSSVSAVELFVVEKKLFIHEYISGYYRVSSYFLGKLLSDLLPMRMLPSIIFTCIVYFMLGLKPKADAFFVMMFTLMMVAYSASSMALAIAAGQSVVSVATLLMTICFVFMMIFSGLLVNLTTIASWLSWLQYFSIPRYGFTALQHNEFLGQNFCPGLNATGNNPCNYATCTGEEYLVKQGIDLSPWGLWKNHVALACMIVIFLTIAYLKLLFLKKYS
Chain of Cytochrome P450 2C19 (Homo sapiens) (P33261 whole entry, looked up): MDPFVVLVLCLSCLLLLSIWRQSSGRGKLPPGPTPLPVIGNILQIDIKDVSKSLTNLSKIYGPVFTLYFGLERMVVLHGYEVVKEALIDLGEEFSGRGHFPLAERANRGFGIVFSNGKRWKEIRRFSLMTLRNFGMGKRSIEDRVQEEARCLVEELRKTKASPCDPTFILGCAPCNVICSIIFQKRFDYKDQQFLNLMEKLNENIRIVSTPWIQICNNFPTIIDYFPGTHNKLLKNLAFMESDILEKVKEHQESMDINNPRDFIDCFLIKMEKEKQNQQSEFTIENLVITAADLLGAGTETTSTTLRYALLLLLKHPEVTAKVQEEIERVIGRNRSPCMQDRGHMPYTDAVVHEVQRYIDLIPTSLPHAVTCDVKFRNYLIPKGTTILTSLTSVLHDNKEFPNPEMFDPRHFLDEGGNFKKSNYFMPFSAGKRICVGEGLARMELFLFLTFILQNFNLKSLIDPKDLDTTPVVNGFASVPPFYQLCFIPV

CC(C)CC(C)O (centres undefined)
active: [12] 50 µM
not listed: [16]
inactive: all other assays above

NC(=O)N(O)[C@@H]1COc2cc(OCc3ccccc3)ccc21
active: [12] 50 µM | [14] 16.2 µM
inactive: all other assays above

CCc1cccc(CC)c1N
active: [12] 50 µM | [14] 6.35 µM
inactive: all other assays above

O=C(NO)C1(NS(=O)(=O)c2ccc(Oc3ccc(F)cc3)cc2)CCOCC1
active: [4] 60.9 µM | [8] 70.2 µM | Caspase-3 (Homo sapiens) 50 µM | [14] 11.8 µM | [15] 12.8 µM | CYP2C8 (gene 1558) 90.7 µM
not listed: [2]
inactive: all other assays above

CCCCCCCCN(C)C
inactive: all assays above

OCCNCCO
active: [4] 50 µM | [8] 50 µM | [14] 50 µM | [15] 50 µM | CYP2C9 (gene 1559) 50 µM
inactive: all other assays above

O=C1CN(N=Cc2ccc([N+](=O)[O-])o2)C(=O)N1
active: [1] 50 µM | [4] 75 µM | [16] 80.7 µM | [14] 50 µM | CYP2C8 (gene 1558) 50 µM
inactive: all other assays above

Nc1ccn([C@@H]2O[C@H](CO)[C@@H](O)[C@@H]2O)c(=O)n1
not listed: [15]
inactive: all other assays above

C[C@]12C=CC(=O)C=C1CC[C@H]1[C@@H]3C[C@@H](O)[C@](O)(C(=O)CO)[C@@]3(C)C[C@H](O)[C@@]12F
active: [12] 50 µM
not listed: [7] | [15]
inactive: all other assays above

C[C@@H](Oc1ccc(CNC(=O)c2cccnc2Oc2ccc3c(c2)OCO3)c(F)c1)C(=O)O
inactive: all assays above

Cn1cc[nH]c1=S
not listed: [12]
inactive: all other assays above

CCCCCCCCCCCCCCO
active: [12] 50 µM
inactive: all other assays above

OC(Cn1cncn1)(Cn1cncn1)c1ccc(F)cc1F
active: [14] 27.1 µM
inactive: all other assays above
